Reference: PubChem BioAssay (NCI)
Compounds without any hit were thinned out: in the full panel of roughly 79,000, 15% have a hit. A number with no mark means an inactive call. The source made the active and inactive calls. No stated cut-off is given here; in the data, active means growth inhibition above about 70%; inactive means the rest.

Assay: NCI Yeast Anticancer Drug Screen. Data for the rad52 strain (AID 147);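 further: 0% = growth of vehicle-treated control cultures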
Details: S. cerevisiae rad52 mutant growth inhibition, hits give high values
Experimental: Growth inhibition of yeast strains with defined genetic alterations is measured as a screen for potential anti-cancer activity. Selected strains with alterations in DNA damage repair or cell cycle control were exposed to compounds and growth inhibition was measured relative to vehicle treated controls. The strain used in this assay is rad52

Row | SMILES | growth inhibition (at 1.2 µM) [%] | growth inhibition (at 3.7 µM) | growth inhibition (at 11.0 µM) | growth inhibition (at 33.0 µM) | growth inhibition (at 100.0 µM)
1 | S=C(Nc1ccc(Cl)cc1)SC1CCCCC1 | 6 | 24% | 34% | 96% (active) | 98% (active)
2 | O=C(NCCCCCCCN1CCCCCCC1)C(C1CCCCC1)C1CCCCC1 | 40 | 52% | 89% (active) | 98% (active) | 99% (active)
3 | Cc1cc(S(=O)(=O)/N=C(/NN)NNc2cccc(C(F)(F)F)n2)c(S)cc1Cl | 1 | -1% | -2% | -4% | 23%
4 | COc1cc(C2c3cc4c(cc3OC(Nc3ccccc3)C2C)OCO4)cc(OC)c1O (stereo not given) | 1 | 2% | 0% | 2% | 86% (active)
5 | CC(C)/C(Cl)=N\OC(=O)Nc1ccccc1F | 4 | 9% | 19% | 35% | 35%
6 | O=C(N=Nc1cc(Cl)ccc1Cl)NNc1cc(Cl)ccc1Cl | -2 | -4% | -3% | -2% | 2%
7 | O=C1OC(CCl)CN1/N=C/c1ccc([N+](=O)[O-])o1 (stereo not given) | -36 | -11% | 19% | 54% | 88% (active)
8 | CN(C)CCOc1ccc2c(c1)C/C(=C/c1ncc([N+](=O)[O-])n1C)C2=O | 50 | 70% (active) | 83% (active) | 91% (active) | 90% (active)
